Assay outcomes as filed in PubChem.
SW480 rerep = induces DNA re-replication in SW480 colon adenocarcinoma cells; Potency, µM (top dose mostly 46.1 µM), without a hit: top-dose re-replication activation, hits mostly activators; SW480 DNA re-replication, Hoechst DNA content imaging, 48 h; 1.8% of 340,000 active; note: % of control where 0% means no effect; nearly all actives have a fitted effect of over 55% in size
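Compounds, transferred as 23 nL by pin tool, were incubated with cells for 48 hr; DNA content per nucleus was then quantified by Hoechst staining and fluorescence plate imaging.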
ELG1 repair inh = ELG1-dependent DNA repair inhibition. Potency, µM (doses to about 46.1 µM), for inactives: at the top dose activity change, negative = inhibition, hits mostly inhibitors. HEK293T ELG1-luciferase reporter, luminescence, 16 h; DNA damage induced by 5-fluorouridine. 2.3% of 330,000 active. AID 504467; note: % is set by controls: 0 for no effect and ±100 for the full control effect; nearly all actives have a fitted effect of over 55% in size
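Step one: seed 2,000 cells per well. Step two: pin-transfer compound or DMSO alongside 5-fluorouridine. Step three: incubate 16 hr, 37 °C, 5% CO2. Step four: add ONE-Glo, wait 30 min, read luminescence.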
MCF10A rereplic = DNA re-replication induction in MCF 10a cells | Potency, µM (series often up to 46.1 µM), for inactives: top-dose activity, positive = re-replication, actives largely listed as activators | 2.9% of 350,000 active | MCF 10A DNA re-replication, Hoechst nuclear intensity, 48 h; note: % of control where 0% means no effect; nearly all actives have a fitted effect of over 50% in size
KB-V1 MDR tox = kills drug-selected multidrug resistant KB-V1 cells; AID 1347076; 3.4% of 400,000 active; KB-V1 MDR cells viability, CellTiter-Glo, 72 h; Potency, µM (series often up to 46.1 µM), usual class: cytotoxic; note: % is set by controls: 0 for no effect and ±100 for the full control effect; nearly all actives have a fitted effect of over 60% in size
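KB-V1 MDR subline cells in DMEM (phenol-red free, 10% FBS) exposed to compounds in qHTS concentration series for 72 h at 37 degrees C. Viability read by CellTiter-Glo luminescence; concentration-effect curves fitted after normalization and correction.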
KB-3-1 cytotox = KB-3-1 parental cell cytotoxicity; 1.4% of 400,000 active; KB-3-1 viability, CellTiter-Glo ATP luminescence, 72 h; Potency, µM (series often up to 46.1 µM), usual class: cytotoxic; AID 1347075; note: % is set by controls: 0 for no effect and ±100 for the full control effect; nearly all actives have a fitted effect of over 60% in size
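KB-3-1 cells, DMEM (no phenol red) + 10% FBS; compound by pin transfer, 72 h, 37 °C. Readout: CellTiter-Glo luminescence after 10 min. Data normalized, curve-fitted.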
ELG1 FLuc counter = luciferase inhibition in cell-free luciferin readout for ELG1 hits; cell-free firefly luciferase luminescence counter-screen, ViewLux; AID 624247; shares compounds with ELG1 repair inh; Potency, µM (doses to about 46.1 µM), inactives show at the top dose activity change, negative = inhibition, most hits filed as inhibitors; 3% of 350 active; note: % is set by controls: 0 for no effect and ±100 for the full control effect
ELG1-Luc inh = confirmation of human ELG1-dependent DNA repair inhibitors; HEK293T ELG1-luciferase levels, luminescence; cells co-treated with 5-fluorouridine; AID 624248; shares compounds with ELG1 repair inh; 68% of 670 active; Potency, µM (series often up to 46.1 µM), for the others: at the highest dose activity change, negative = inhibition, actives largely listed as inhibitors; note: % is set by controls: 0 for no effect and ±100 for the full control effect; nearly all actives have a fitted effect of over 55% in size
Target sequence (Q96QE3 whole entry, looked up): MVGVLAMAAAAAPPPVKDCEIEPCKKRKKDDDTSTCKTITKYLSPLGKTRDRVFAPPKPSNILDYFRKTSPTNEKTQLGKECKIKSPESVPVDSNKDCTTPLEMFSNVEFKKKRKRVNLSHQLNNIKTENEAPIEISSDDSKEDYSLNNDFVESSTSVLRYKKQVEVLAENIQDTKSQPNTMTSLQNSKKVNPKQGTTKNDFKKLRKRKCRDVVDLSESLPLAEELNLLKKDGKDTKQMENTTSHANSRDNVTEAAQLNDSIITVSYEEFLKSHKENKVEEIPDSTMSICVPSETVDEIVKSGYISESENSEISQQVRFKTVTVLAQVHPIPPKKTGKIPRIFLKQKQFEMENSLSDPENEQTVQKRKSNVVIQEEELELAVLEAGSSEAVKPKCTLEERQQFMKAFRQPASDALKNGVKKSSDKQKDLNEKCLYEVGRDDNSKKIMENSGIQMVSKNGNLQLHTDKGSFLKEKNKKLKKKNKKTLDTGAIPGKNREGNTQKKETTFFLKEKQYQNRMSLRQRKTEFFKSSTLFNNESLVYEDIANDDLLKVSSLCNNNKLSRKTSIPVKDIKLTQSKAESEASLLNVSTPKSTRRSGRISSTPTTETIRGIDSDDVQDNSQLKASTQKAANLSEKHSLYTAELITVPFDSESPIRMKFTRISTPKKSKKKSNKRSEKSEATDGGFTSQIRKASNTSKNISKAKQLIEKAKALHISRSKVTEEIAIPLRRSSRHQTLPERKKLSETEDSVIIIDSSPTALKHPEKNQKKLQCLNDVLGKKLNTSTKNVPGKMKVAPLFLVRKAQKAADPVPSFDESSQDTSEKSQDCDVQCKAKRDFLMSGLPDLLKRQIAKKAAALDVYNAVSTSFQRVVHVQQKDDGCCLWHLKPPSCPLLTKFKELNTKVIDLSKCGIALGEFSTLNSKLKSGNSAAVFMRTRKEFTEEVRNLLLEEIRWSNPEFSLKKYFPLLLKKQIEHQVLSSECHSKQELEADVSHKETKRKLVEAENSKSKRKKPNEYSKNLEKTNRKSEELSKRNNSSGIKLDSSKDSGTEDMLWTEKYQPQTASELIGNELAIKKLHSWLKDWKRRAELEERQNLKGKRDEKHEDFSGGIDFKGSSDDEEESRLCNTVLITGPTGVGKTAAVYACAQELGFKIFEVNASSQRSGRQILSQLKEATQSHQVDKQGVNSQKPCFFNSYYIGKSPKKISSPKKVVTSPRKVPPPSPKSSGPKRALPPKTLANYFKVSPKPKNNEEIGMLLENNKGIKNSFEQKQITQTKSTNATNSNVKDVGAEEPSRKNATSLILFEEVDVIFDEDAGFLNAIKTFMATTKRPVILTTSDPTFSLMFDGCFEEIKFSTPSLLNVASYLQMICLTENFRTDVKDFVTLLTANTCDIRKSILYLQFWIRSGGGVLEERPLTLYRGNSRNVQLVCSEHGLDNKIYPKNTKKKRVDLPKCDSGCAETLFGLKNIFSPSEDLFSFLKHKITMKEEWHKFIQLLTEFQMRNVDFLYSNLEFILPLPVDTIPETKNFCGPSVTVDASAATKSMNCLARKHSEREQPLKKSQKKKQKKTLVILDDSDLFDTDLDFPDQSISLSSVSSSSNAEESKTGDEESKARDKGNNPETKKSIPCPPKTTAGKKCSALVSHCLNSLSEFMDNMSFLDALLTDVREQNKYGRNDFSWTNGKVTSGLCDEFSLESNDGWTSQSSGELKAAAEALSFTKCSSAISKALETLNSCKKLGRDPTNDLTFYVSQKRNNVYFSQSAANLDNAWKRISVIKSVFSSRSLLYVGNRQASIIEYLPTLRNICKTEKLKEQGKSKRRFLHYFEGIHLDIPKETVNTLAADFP
ELG1-Luc MMS = MMS-stimulated human ELG1 repair inhibition, confirmed; HEK293T luciferase-tagged ELG1 level, MMS stimulated; 53% of 670 active; AID 624249; shares compounds with ELG1 repair inh; Potency, µM (highest dose often 46.1 µM), inactives show top-dose activity change, negative = inhibition, actives largely listed as inhibitors; note: % is set by controls: 0 for no effect and ±100 for the full control effect; nearly all actives have a fitted effect of over 60% in size
ELG1 5FU viab = confirmation of ELG1 repair inhibitors: viability with 5FU | shares compounds with ELG1 repair inh | cell viability with 5-FU, ELG1-dependent repair | Potency, µM (titrated, usually from 46.1 µM), for the others: top-dose activity change, negative = viability loss, actives largely listed as cytotoxic | 670 tested, under 10 active | AID 624250;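 note: ELG1-luc HEK293T cells cotreated with 5-fluorouridine at 10 µM final; viability measured 16 h after compound addition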
ELG1 MMS viab = confirmation of ELG1 repair inhibitors: viability with MMS; shares compounds with ELG1 repair inh; Cell viability with MMS, ELG1-dependent DNA repair; AID 624251; 33% of 670 active; Potency, µM (series often up to 46.1 µM), for the others: at the highest dose activity change, negative = viability loss, most hits filed as cytotoxic;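 note: ELG1-luc HEK293T cells co-treated with 10 µM MMS; viability read 16 h after compound addition; % is set by controls: 0 for no effect and ±100 for the full control effect; nearly all actives have a fitted effect of over 60% in size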
ELG1 unstim viab = unstimulated viability counter-screen for ELG1 repair hits; 8% of 900 active; shares compounds with ELG1 repair inh; cell viability counter-screen, unstimulated, luminescence; Potency, µM (top dose mostly 45.9 µM), for the others: at the top dose activity change, negative = loss of viability, usual class: cytotoxic; AID 624252;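 note: compound exposure lasted 16 hours before reading; % is set by controls: 0 for no effect and ±100 for the full control effect; nearly all actives have a fitted effect of over 55% in size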
FLuc biochem = inhibits purified firefly luciferase, counter-screen for ELG1 hits; shares compounds with ELG1 repair inh; purified firefly luciferase, luminescence counter-screen; Potency, µM (doses to about 57.5 µM), for inactives: top-dose activity, negative = inhibition, actives largely listed as inhibitors; 10% of 350 active; AID 624253; note: % is set by controls: 0 for no effect and ±100 for the full control effect
Numbers without * were called inactive; i = inactive; ? = inconclusive; / = no result given. Sampled rows, rich in hits. Any-hit rate of the full collection: about 8.1%. Calls come from the whole dose curve; as a rule, active = well fitted curve in the direction sought with a large enough effect; inconclusive = small, poorly fitted or top-dose-only effect, or another doubt; inactive = no such curve, though single readings can be large; an effect the other way counts as inactive or inconclusive. Potency is the fitted concentration of half-maximal effect.

SMILES | SW480 rerep | ELG1 repair inh | MCF10A rereplic | KB-V1 MDR tox | KB-3-1 cytotox | ELG1 unstim viab | others
C[C@@H](C(=O)Nc1ccc2ccccc2c1)[C@H]1C[C@]1(C)[C@H](NS(=O)(=O)c1ccccc1)c1ccccc1 | 1% | 0% | 3% | i | i | /
CCCc1cc(=O)oc2cc(OCC(=O)N3CCN(C(=O)C4COc5ccccc5O4)CC3)ccc12 (configuration not stated) | -8% | 3.7µM* | -3% | i | i | ? | ELG1-Luc inh=3.1µM*;ELG1-Luc MMS=?;ELG1 5FU viab=?;ELG1 MMS viab=-8%
COc1ccc(N2CCN(C(=O)c3oc4ccccc4c3NC(=O)Cc3cccc(OC)c3)CC2)cc1 | -25% | -28% | 5% | ? | i | /
Cc1c(C(=O)NCc2ccco2)oc2ccc(S(=O)(=O)N3CCC4(CC3)OCCO4)cc12 | -4% | 3.3µM* | 0% | i | i | ? | ELG1 FLuc counter=63%;ELG1-Luc inh=4.5µM*;ELG1-Luc MMS=-12%;ELG1 5FU viab=?;ELG1 MMS viab=-11%;FLuc biochem=0%
CCOC(=O)CCSc1nc(N2CCOCC2)c2c(c1C#N)CC(C)(C)OC2 | -31% | 1µM* | -2% | i | i | 1% | ELG1 FLuc counter=14%;ELG1-Luc inh=4.5µM*;ELG1-Luc MMS=9%;ELG1 5FU viab=?;ELG1 MMS viab=11%;FLuc biochem=3%
CCOC(=O)c1ccc(NCc2ccc(N(C)C)cc2)cc1 | -2% | -5% | 0% | i | i | /
O=C(CSc1nnc(-c2ccc(F)cc2)o1)Nc1ccc(S(=O)(=O)N2CCCCCC2)cc1 | ? | -3% | 24% | ? | i | ? | ELG1 FLuc counter=-5%;FLuc biochem=-7%
CC(C)(C)OC(=O)N1CCN(C(=O)c2nc[nH]c2C(=O)N2CCN(c3ccccc3)CC2)CC1 | -7% | 9% | 19% | i | i | /
CN(C)/C(CN1CCN(C=O)CC1)=C1\N=C(c2ccccc2)OC1=O | -4% | 13% | 10% | i | i | /
CN(C)c1ccc(NC(=O)Nc2nnc([C@H]3C[C@H](O)[C@@H](CO)O3)s2)cc1 | / | / | / | i | i | /
COc1ccc(CNC(=O)C2CC(c3ccc(F)cc3)=NO2)cc1 (configuration not stated) | -4% | 2% | ? | i | i | /
O=C(CCc1nnc(CCCCc2ccccc2)o1)NCCCc1cccnc1 | -2% | 16% | -2% | ? | i | /
N#Cc1cc2cc3c(cc2nc1SCC(=O)N1CCOCC1)OCO3 | -2% | ? | 2% | i | i | 0% | ELG1 FLuc counter=49%;FLuc biochem=-10%
OC(CNc1nc(-c2cccnc2)nc2ccccc12)c1ccccc1 (configuration not stated) | ? | 12µM* | 21% | ? | i | ? | ELG1 FLuc counter=-9%;ELG1-Luc inh=11µM*;ELG1-Luc MMS=22µM*;ELG1 5FU viab=0%;ELG1 MMS viab=?;FLuc biochem=-14%
